Legend:
U-2932 [1] = test: growth inhibition by drug alone (1 - RLU/untreated control) (fraction); higher = stronger inhibition; settings: 177Lu-lilotomab satetraxetan 0 ug/ml
Procedure, shortened: (§1)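 Compound doses on the pre-printed Selleck Cambridge Cancer Compound library plates were 10/100 nM for RIVA cells and 10/1,000 nM for U-2932 cells, seeded at 3,000 cells/well. Before seeding, cells were washed after 18 h with or without a radiolabelled anti-CD37 antibody conjugate (~600 MBq/mg; 0.5 µg/ml RIVA, 1 µg/ml U-2932). Growth inhibition was derived from RealTime-Glo luminescence relative to untreated no-drug control wells. Readings were taken daily starting on day 3, each after 1 h at 37°C, and each well's RLU was divided by the mean of 48 such wells per plate and subtracted from 1.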

RIVA [2] = test: as above; settings: 177Lu-lilotomab satetraxetan 0 ug/ml
Procedure, shortened: as §1

U-2932 [3] = test: growth inhibition by drug plus 177Lu-lilotomab satetraxetan (1 - RLU/untreated control) (fraction); higher = stronger inhibition; settings: 177Lu-lilotomab satetraxetan 1 ug/ml
Procedure, shortened: as §1

RIVA [4] = test: as above; settings: 177Lu-lilotomab satetraxetan 0.5 ug/ml
Procedure, shortened: as §1

Structure (SMILES)	growth inhibition by drug alone (U-2932 [1]; 10 nM, time (day): 3)	growth inhibition by drug alone (U-2932 [1]; 10 nM, time (day): 4)	growth inhibition by drug alone (U-2932 [1]; 10 nM, time (day): 5)	growth inhibition by drug alone (U-2932 [1]; 10 nM, time (day): 6)	growth inhibition by drug alone (U-2932 [1]; 1000 nM, time (day): 3)	growth inhibition by drug alone (U-2932 [1]; 1000 nM, time (day): 4)	growth inhibition by drug alone (U-2932 [1]; 1000 nM, time (day): 5)	growth inhibition by drug alone (U-2932 [1]; 1000 nM, time (day): 6)	growth inhibition by drug alone (RIVA [2]; 10 nM, time (day): 3)	growth inhibition by drug alone (RIVA [2]; 10 nM, time (day): 4)	growth inhibition by drug alone (RIVA [2]; 10 nM, time (day): 5)	growth inhibition by drug alone (RIVA [2]; 10 nM, time (day): 6)	growth inhibition by drug alone (RIVA [2]; 100 nM, time (day): 3)	growth inhibition by drug alone (RIVA [2]; 100 nM, time (day): 4)	growth inhibition by drug alone (RIVA [2]; 100 nM, time (day): 5)	growth inhibition by drug alone (RIVA [2]; 100 nM, time (day): 6)	growth inhibition by drug plus 177Lu-lilotomab satetraxetan (U-2932 [3]; 10 nM, time (day): 3)	growth inhibition by drug plus 177Lu-lilotomab satetraxetan (U-2932 [3]; 10 nM, time (day): 4)	growth inhibition by drug plus 177Lu-lilotomab satetraxetan (U-2932 [3]; 10 nM, time (day): 5)	growth inhibition by drug plus 177Lu-lilotomab satetraxetan (U-2932 [3]; 10 nM, time (day): 6)	growth inhibition by drug plus 177Lu-lilotomab satetraxetan (U-2932 [3]; 1000 nM, time (day): 3)	growth inhibition by drug plus 177Lu-lilotomab satetraxetan (U-2932 [3]; 1000 nM, time (day): 4)	growth inhibition by drug plus 177Lu-lilotomab satetraxetan (U-2932 [3]; 1000 nM, time (day): 5)	growth inhibition by drug plus 177Lu-lilotomab satetraxetan (U-2932 [3]; 1000 nM, time (day): 6)	growth inhibition by drug plus 177Lu-lilotomab satetraxetan (RIVA [4]; 10 nM, time (day): 3)	growth inhibition by drug plus 177Lu-lilotomab satetraxetan (RIVA [4]; 10 nM, time (day): 4)	growth inhibition by drug plus 177Lu-lilotomab satetraxetan (RIVA [4]; 10 nM, time (day): 5)	growth inhibition by drug plus 177Lu-lilotomab satetraxetan (RIVA [4]; 10 nM, time (day): 6)	growth inhibition by drug plus 177Lu-lilotomab satetraxetan (RIVA [4]; 100 nM, time (day): 3)	growth inhibition by drug plus 177Lu-lilotomab satetraxetan (RIVA [4]; 100 nM, time (day): 4)	growth inhibition by drug plus 177Lu-lilotomab satetraxetan (RIVA [4]; 100 nM, time (day): 5)	growth inhibition by drug plus 177Lu-lilotomab satetraxetan (RIVA [4]; 100 nM, time (day): 6)
CN(C)Cc1c(C(=O)NCCOc2ccc(C(=O)NO)cc2)oc2ccccc12	0.0311	0.0492	0.0509	-0.0158	0.972	0.985	0.987	0.988	-0.0928	-0.0394	-0.0793	-0.251	0.392	0.295	0.256	0.158	0.0477	0.0589	0.111	0.194	0.988	0.989	0.99	0.991	0.524	0.628	0.645	0.659	0.926	0.925	0.931	0.938
CNC(=O)[C@@H](NC(=O)[C@H](CC(C)C)[C@H](O)C(=O)NO)C(C)(C)C [Marimastat]	-0.0984	-0.0992	-0.103	-0.269	-0.124	-0.117	-0.167	-0.336	-0.274	-0.343	-0.475	-0.556	-0.508	-0.486	-0.476	-0.599	-0.127	-0.0607	0.00218	0.096	-0.0404	-0.014	0.0136	0.157	0.34	0.438	0.469	0.492	0.34	0.431	0.449	0.457
FC(F)c1nc2ccccc2n1-c1nc(N2CCOCC2)nc(N2CCOCC2)n1	0.143	0.0834	0.0466	0.0263	0.437	0.399	0.349	0.367	0.208	0.164	0.161	0.106	0.823	0.782	0.766	0.718	0.0955	0.119	0.149	0.22	0.282	0.348	0.331	0.393	0.45	0.529	0.568	0.572	0.763	0.779	0.782	0.761
